{"source": "PubChem BioAssay", "note": "Active and inactive are the calls of the source.", "data": [{"test": "A549 lung cancer cell viability effects, profiling panel, resazurin fluorescence, 24 h, PK04 Diversity Set (AID 1171); also: test concentration not given here", "settings": "higher = more signal, called active from +8 up or from −8 down", "values": [{"smiles": "COCC(=C=CC[C@H](O)c1cccc(OCCO)c1)C[C@H](O)COCc1ccccc1", "z-score": "-0.359 (inactive)"}, {"smiles": "C=CCOC(=O)[C@H]1[C@@H]2C(=O)O[C@@H](c3ccccc3)[C@@H](c3ccccc3)N2[C@@H](c2ccc(OCCOC(=O)[C@H]3C[C@H]4C(=O)N[C@@H](CCCCNC(C)=O)C(=O)N4[C@H]3c3cccc(OCCO)c3)cc2)[C@]12C(=O)Nc1ccc(I)cc12", "z-score": "-0.342 (inactive)"}, {"smiles": "Cc1c(NC(=O)/C(C#N)=C/c2ccccc2Cl)c(=O)n(-c2ccccc2)n1C", "z-score": "-0.357 (inactive)"}, {"smiles": "C=C(C(=O)CC[C@@H](OC(=O)c1ccccc1-c1ccccc1C(=O)O)c1ccccc1OCCO)C(C)C", "z-score": "0.63 (inactive)"}, {"smiles": "COc1ccc([Si](C)(C)[C@@H]2[C@@H](CC(=O)N3Cc4ccccc4C[C@H]3CO)O[C@]3(C(=O)N(Cc4ccc(N5CCC5=O)cc4)c4ccccc43)[C@H]2C)cc1", "z-score": "-0.61 (inactive)"}, {"smiles": "C=C[C@@H](OC)[C@H](OC(=O)Nc1ccc(OC)cc1)c1ccc(OC)c(O)c1", "z-score": "0.376 (inactive)"}, {"smiles": "CCOC(=O)C1=CCC(c2ccco2)N(S(=O)(=O)c2ccc(C)cc2)C1", "note": "(stereo unspecified)", "z-score": "0.326 (inactive)"}, {"smiles": "C=CCNC(=O)[C@H]1[C@@H]2C(=O)O[C@@H](c3ccccc3)[C@@H](c3ccccc3)N2[C@@H](c2ccc(OCCO)cc2)[C@]12C(=O)N(C(=O)OCCOC)c1ccc(C#Cc3ccc(OC)cc3)cc12", "z-score": "0.0724 (inactive)"}, {"smiles": "CN1C=C(C(=O)OCCS(C)(=O)=O)C(C(=O)OCCS(C)(=O)=O)=CC(c2ccc(CO)cc2)=CC1c1cccs1", "note": "(stereo unspecified)", "z-score": "0.458 (inactive)"}, {"smiles": "COC(=O)C1N=C(c2ccc(OCCCO)cc2)N(c2ccccc2)O1", "note": "(stereo unspecified)", "z-score": "0.953 (inactive)"}, {"smiles": "CC(C)N1CC=CC23O[C@@H]4/C=C\\CCCOC(=O)C4[C@H]2C(=O)N(CCCCCCO)[C@@H]3C1=O", "note": "(stereo partly specified)", "z-score": "1.51 (inactive)"}, {"smiles": "COc1cc(NN2C(C(O)C3CCCCC3)C=CC3C(=O)N(c4ccccc4)C(=O)C32)cc(OC)c1OC", "note": "(stereo unspecified)", "z-score": "-1.37 (inactive)"}, {"smiles": "O=C(NCC(O)CO)[C@@]1(CCS(=O)(=O)c2ccccc2)COC(c2ccc(OCCCO)cc2)=N1", "note": "(stereo partly specified)", "z-score": "1.01 (inactive)"}, {"smiles": "NCCCCCNC(=O)[C@@H]1C[C@@H]2C(=O)N3CCC[C@H]3C(=O)N2[C@@H]1c1ccc(O)cc1", "z-score": "-0.234 (inactive)"}, {"smiles": "CCCNC(=O)[C@@]1(Sc2ccc(C)cc2)CC(=O)N(C2CCCCC2)[C@@H]1c1ccc(CO)cc1I", "z-score": "0.696 (inactive)"}, {"smiles": "COC(=O)C1=CC(CCCO)=CC(C)N(Cc2cccc(OC(F)(F)F)c2)C=C1C(=O)OC", "note": "(stereo unspecified)", "z-score": "-0.149 (inactive)"}, {"smiles": "C=CCC(OC(C)=O)[C@@H]1[C@@H](N(Cc2ccc(-c3ccccc3)cc2)C(=O)c2ccc(C)cc2)c2cc(OCCCO)ccc2N1C(=O)Cc1ccc2ccccc2c1", "note": "(stereo partly specified)", "z-score": "0.887 (inactive)"}, {"smiles": "CCCCCCCCCCC(O)C1C=CC2C(=O)N(c3ccccc3)C(=O)C2N1Nc1ccccc1F", "note": "(stereo unspecified)", "z-score": "0.162 (inactive)"}, {"smiles": "CCOC(=O)C[C@H]1[C@H](OC(=O)c2ccc(-c3ccccc3)cc2)[C@@H](NC(=O)Cc2ccc(OC)cc2)c2cc(OCCCO)ccc2N1C(=O)Cc1ccc(OC)cc1", "z-score": "0.207 (inactive)"}, {"smiles": "Cc1ccccc1C(O)C1C=CC2C(=O)NC(=O)C2N1Nc1ccc(Cl)cc1Cl", "note": "(stereo unspecified)", "z-score": "-0.8 (inactive)"}, {"smiles": "COCCOC(=O)N1C(=O)[C@@]2(c3cc(C#CCC(C(=O)OC)C(=O)OC)ccc31)[C@H](c1ccc(OCCO)cc1)N1[C@H](c3ccccc3)[C@H](c3ccccc3)OC(=O)[C@H]1[C@@H]2C(=O)Nc1nc2ccccc2s1", "z-score": "0.108 (inactive)"}, {"smiles": "O=C1C[C@@](C(=O)NCC(F)(F)F)(c2ccc([N+](=O)[O-])cc2)[C@@H](c2ccc(CO)cc2)N1CC12CC3CC(CC(C3)C1)C2", "z-score": "-2.08 (inactive)"}, {"smiles": "CCOC(=O)C[C@H]1[C@H](OC(=O)c2ccccc2-c2ccccc2)[C@@H](NC(=O)c2ccc3ccccc3n2)c2cc(OCCCO)ccc2N1C(=O)c1ccccc1", "z-score": "0.143 (inactive)"}, {"smiles": "COCCOC(=O)N1C(=O)[C@@]2(c3cc(C#CCNC(N)=O)ccc31)[C@H](c1ccc(O)cc1)N1[C@H](c3ccccc3)[C@H](c3ccccc3)OC(=O)[C@H]1[C@@H]2C(=O)N1CCN(c2ncccn2)CC1", "z-score": "-0.163 (inactive)"}, {"smiles": "C=CC[C@H](OC(=O)Nc1ccc(SC)cc1)c1ccc(OCCO)cc1", "z-score": "0.631 (inactive)"}, {"smiles": "C[C@]1(C(=O)O)c2ccccc2C(=O)N(Cc2ccc(OC(F)(F)F)cc2)[C@H]1c1ccc(CO)cc1", "z-score": "0.244 (inactive)"}]}]}
